The source of these data is PubChem BioAssay AID1852 (Sanford-Burnham Center for Chemical Genomics, 2009).

Among all 2,500 compounds or so, about 1,100 (44%) were called active. The set was probably picked from earlier hits. The list shows a part of the results. Values without a mark were called inactive.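 How the source made its calls: active means inhibition above 50% at 4 µM in the single-point screen; inactive means inhibition of 50% or less.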

The nature of this experiment: TNF-a-driven NF-kB reporter inhibitors, primary screen, selectivity assay for NOD1/NOD2 signaling inhibitor project, cell-based, HEK293T NF-kB-Luc, luminescence (AID 1852). The conditions noted are these: TNF-a induced, 14 h, at 4 µM, hits give high values.
Take `COc1ccccc1CN(C)C(=O)c1cc(-c2cc(OC)c(OC)c(OC)c2)nc2ccccc12`: the inhibition was 20.3%.

With `Cc1ccc(S(=O)(=O)/C(=C/Cl)NC(=O)c2ccccc2)cc1`, the inhibition is 11.6%.

`COc1cc(NC(=O)COc2cc(O)c3c(c2)OC(C)(C)CC3=O)cc(OC)c1OC`: the inhibition is 64.6% (active).

With `Clc1cccc(Cl)c1CON/C=N/c1ncnc2sccc12`, the inhibition was 15.1%.

Turning to `O=C(O)CCSc1ncnc2sc(-c3ccccc3)cc12`, the inhibition is 43.8%.

`O=C(Nc1ccc(Cl)c(Cl)c1)Nc1ccccc1NS(=O)(=O)c1cccs1`: the inhibition is 94.3% (active).

For the compound `COc1ccc(N(Cc2cc3cc(OC)ccc3[nH]c2=O)S(=O)(=O)c2ccc(NC(C)=O)cc2)cc1`, the inhibition was 16.3%.

In the case of `CC(=O)c1cn(CCOc2cc(C)ccc2C)c2ccccc12`, the inhibition is 60.4% (active).

In the case of `Cc1ccc(S(=O)(=O)N2CCN(c3ncnc4sccc34)CC2)cc1`, the inhibition was 52.6% (active).

In the case of `O=C(Nc1nc(-c2ccccc2)cs1)c1ccccc1NS(=O)(=O)c1ccc(F)cc1`, the inhibition was 91.5% (active).

As to `Cc1c(C(C)NC(=O)c2cc(COc3cccc4cnccc34)on2)cnn1C` (stereo not drawn), the inhibition was 53.8% (active).

`CC1=CC(C)(C)Nc2ccc(OC(=O)C(C)N3C(=O)c4ccccc4C3=O)cc21` (stereo not drawn): the inhibition is 40.1%.

`CC(=O)c1ccc(N2CCN(c3ccnc4cc(Cl)ccc34)CC2)cc1`: the inhibition was 45.2%.

Consider `COc1cc(/C=C/c2ccc3cccc(O)c3n2)cc(Br)c1OC`, for which the inhibition is 28.6%.

In the case of `CC(=O)c1ccc(N2CCN(S(=O)(=O)c3ccc4c(c3)CC(C)N4C(C)=O)CC2)cc1` (stereo not drawn), the inhibition is 47.2%.

As to `O=C(Cc1cccs1)N/N=C\c1ccc([N+](=O)[O-])s1`, the inhibition was 49.1%.

Consider `CC(C)c1ccc(-c2nc3ccccc3s2)cc1`, for which the inhibition is 14.5%.

`CC[C@H]1CN2CCc3cc(OC)c(OC)cc3[C@@H]2C[C@@H]1C[C@H]1NCCc2cc(OC)c(OC)cc21`: the inhibition is 102% (active).

On to `Cc1cccc(CS(=O)(=O)c2ncc(Cl)c(C(=O)Nc3nnc(C(C)C)s3)n2)c1`, for which the inhibition is 84.2% (active).

In the case of `OCCCNc1nccc(-c2cc(Nc3cccc(Cl)c3)ncn2)n1`, the inhibition is 98.2% (active).

With `Oc1c(Cl)cc(Cl)c2cccnc12`, the inhibition was 102% (active).

With `COc1ccc(CS(=O)/C(Cl)=C(/Cl)C(=O)Nc2ccc(OC)nc2)cc1` (stereo not drawn), the inhibition was 101% (active).

On to `O=C(NCc1cccnc1)/C(=C/c1ccc(-c2cccc(Cl)c2)o1)S(=O)(=O)c1ccccc1`, for which the inhibition is 99.5% (active).

Consider `Cc1oc(-c2ccccc2Cl)nc1CSc1nc2c(c(=O)[nH]1)CCCC2`, for which the inhibition is 19.1%.

On to `COc1ccc(C(=O)NC(=C(Cl)Cl)S(=O)(=O)c2ccc(C)cc2)cc1`, for which the inhibition is -46.2%.

In the case of `CN(C(=O)COc1ccccc1C(=O)NCCOc1ccccc1)c1ccccc1`, the inhibition was 17.7%.

For the compound `CCCC(Oc1ccc(Br)cc1)c1nc2c3cc(OC)c(OC)cc3nc(=S)n2[nH]1` (stereo not drawn), the inhibition is 104% (active).

Turning to `CC(=O)c1cccc(NC(=O)/C=C/c2ccc([N+](=O)[O-])s2)c1`, the inhibition is 99.5% (active).

Consider `CCN1/C(=C/c2ccc3cc(C)cc(C)c3[n+]2CC)Sc2cc(C)ccc21`, for which the inhibition is 79.4% (active).

`C=CCn1c(C)c(/C=C/c2cc[n+](C)cc2)c2ccccc21`: the inhibition was 12%.

Turning to `COc1ccc(C)cc1NC(=O)c1ccccc1NS(=O)(=O)c1ccc(Cl)s1`, the inhibition was 87.9% (active).

In the case of `CC(C)NC(=O)c1ccc(Sc2ccccc2)c([N+](=O)[O-])c1`, the inhibition is 16.7%.

Take `Cc1ccc(NC2=C/C(=N\S(=O)(=O)c3cccs3)c3ccccc3C2=O)c(C)c1`: the inhibition was 102% (active).

`O=C(Nc1nnc(S(=O)(=O)N2CCCCCC2)s1)c1ccc(Cl)cc1`: the inhibition was -43%.

Regarding `O=C(O)c1ccc(N/N=C/c2ccc(OC(=O)c3ccccc3Cl)cc2)cc1`, the inhibition was 7.7%.

In the case of `COc1ccc(OC)c(CCNC(=O)Cn2nc(C)c3c(C)n(-c4ccc(C)cc4)nc3c2=O)c1`, the inhibition is 69.7% (active).

On to `CCOC(=O)c1c(NC(=O)CSc2ncn[nH]2)sc(C)c1C`, for which the inhibition is 37.2%.

For `O=C(CSc1nc2ccccc2c(=O)n1Cc1ccccc1)Nc1ccc(Br)cc1C(=O)O`, the inhibition was 53.2% (active).

Regarding `CN(C)S(=O)(=O)c1cccc(CSCc2cccc(S(=O)(=O)N(C)C)c2)c1`, the inhibition was 42.8%.

For the compound `COc1ccc(-c2nnc(NC(=O)c3ccc(S(=O)(=O)N4CCc5ccccc5C4)cc3)o2)cc1`, the inhibition was 34.1%.

Regarding `COc1cccc(N=Nc2ccc(O)c3ncccc23)c1`, the inhibition was 61% (active).

For `Cc1ccc(S(=O)(=O)Nc2ccccc2-c2ccccc2NS(=O)(=O)c2ccc(C)cc2)cc1`, the inhibition is -1.3%.

With `Cc1cc(C)nc(SC2=CS(=O)(=O)c3ccccc32)n1`, the inhibition was 14.1%.

As for `COc1ccc(OC)c(Nc2nc(N)nc(CCl)n2)c1`, the inhibition was 54.9% (active).

Consider `CN(CC1CCCO1)S(=O)(=O)c1ccc(C(=O)Nc2nc3cc4c(cc3s2)OCO4)cc1` (stereo not drawn), for which the inhibition is 69.7% (active).

As to `Cn1cnnc1Sc1ccc(/C=C/C(=O)c2ccc(O)cc2)cc1[N+](=O)[O-]`, the inhibition was 6.7%.

Take `CC1CCCN(c2ncnc3c2cnn3-c2ccc(Cl)cc2)C1` (stereo not drawn): the inhibition is 45.4%.

Take `COc1ccc(-c2csc3nc(-c4ccccc4OC)oc(=O)c23)cc1`: the inhibition was 12.5%.

In the case of `O=C(COC(=O)c1ccccc1C(=O)c1ccc(Cl)c([N+](=O)[O-])c1)NC1CCCCCC1`, the inhibition was 27.6%.

Turning to `Cc1ccc(-c2n[nH]c(=O)c3ccccc23)cc1S(=O)(=O)Nc1ccccc1`, the inhibition is 14.6%.

For the compound `C/C(=N\NC(=O)c1cc(Br)ccc1O)c1ccccn1`, the inhibition is 25.1%.

`CC1=NOC(=O)/C1=C\c1ccc(-c2cc(Cl)ccc2Cl)o1`: the inhibition is -2.6%.

Turning to `COc1ccc(/C=C2\Sc3ccc(C(=O)N4CCN(Cc5ccccc5)CC4)cc3N(C)C2=O)cc1OC`, the inhibition was 59.1% (active).

With `COc1ccc(C)cc1NC(=O)CSc1ccc(-c2sc(C)nc2C)nn1`, the inhibition was 21.8%.

As for `O=[N+]([O-])c1ccc(N/N=C/c2sc(N3CCOCC3)nc2-c2ccccc2)c(S(=O)(=O)Nc2ccc(Cl)cc2)c1`, the inhibition is 60.9% (active).

Take `Cc1nc(C)c(C(=O)NNS(=O)(=O)c2ccc3ccccc3c2)s1`: the inhibition was 21.5%.

For `CN(C)S(=O)(=O)c1cccc(NC(=O)c2ccc(COc3ccccc3)cc2)c1`, the inhibition was 80.7% (active).

With `CC(/C=C/c1ccccc1)=N/NC(=O)c1cccc(Br)c1`, the inhibition is 13.3%.

For `C/C(=N\NC(=O)C1COc2ccccc2O1)c1ccccn1` (stereo not drawn), the inhibition was 83.2% (active).

Turning to `O=C(O)CCSc1nnc(-c2ccc3c(c2)OCO3)o1`, the inhibition was 64.7% (active).

Regarding `C/C(Cl)=C\Cn1c(O)c(N=NC(N)=S)c2ccccc21`, the inhibition was 35.2%.

Consider `O=C(CSc1cccc2cccnc12)Nc1ccc(S(=O)(=O)N2CCOCC2)cc1`, for which the inhibition is 104% (active).

For the compound `CCOC(=O)N1CCN(C(=O)c2ccc(Cn3c(=S)[nH]c4ccc(Br)cc4c3=O)cc2)CC1`, the inhibition was 43.2%.

For `CC(C)n1c(SCC(=O)N2CCCCC2)nc2c1c(=O)n(C)c(=O)n2C`, the inhibition is 40.9%.

With `CCCc1nc(SCC(=O)N2CCC(Cc3ccccc3)CC2)c2c(=O)n(C)c(=O)n(C)c2n1`, the inhibition was -11.3%.

Turning to `COc1ccc(-c2cc(C(F)(F)F)nc(S(=O)(=O)CCCC(=O)Nc3cccc(O)c3)n2)cc1OC`, the inhibition was 81.5% (active).

In the case of `COC(=O)c1ccc2nc(Nc3nc4c(F)cc(F)cc4s3)sc2c1`, the inhibition is 35.5%.

`CCOC(=O)c1cnn(Cc2cccc(Cl)c2)c1C`: the inhibition was -4.9%.

As for `Cc1nc(N2CCN(c3ccccn3)CC2)c2c(C)c(C(=O)Nc3ccccc3F)sc2n1`, the inhibition was 4.6%.

As to `CCN(CC)S(=O)(=O)c1cccc(NC(=O)c2ccc(Br)cc2)c1`, the inhibition is 27.5%.

In the case of `O=C(Oc1c(Cl)cc(Cl)c2cccnc12)c1ccco1`, the inhibition is 106% (active).

With `S=c1[nH]nc(-c2cc(-c3ccccc3)n[nH]2)n1/N=C/C(Br)=C/c1ccccc1`, the inhibition is 105% (active).

With `O=C(c1[nH]ncc1-c1ccc(Cl)cc1)C1CO1` (stereo not drawn), the inhibition is 12.8%.

`O=C(Nc1ccc2nn(-c3ccccc3)nc2c1)c1ccc2c(c1)OCCO2`: the inhibition is 31.9%.

Regarding `O=C(Nc1ccc(N2CCCC2)c(Cl)c1)c1ccc([N+](=O)[O-])o1`, the inhibition was -26.1%.

Regarding `CCc1ccc(N(CC)c2ncnc3nc[nH]c23)cc1`, the inhibition is 82.5% (active).

Turning to `COc1ccccc1N1CCN(c2ncnc3sc(C)c(-c4ccccc4)c23)CC1`, the inhibition is 26.9%.

As for `COc1cccc(-n2nnnc2S(C)(=O)=O)c1`, the inhibition is 79.5% (active).

On to `O=C(Cn1ncc(Cl)c(Cl)c1=O)N1CCc2ccccc21`, for which the inhibition was 73% (active).

As to `COc1ccc(-c2csc(NC(=O)c3ccccc3NS(=O)(=O)c3ccc(C)cc3)n2)cc1`, the inhibition is 80.3% (active).

`Cc1ccc(C(C)C)c(OCc2ccc(C(=O)N/N=C/c3cccc(O)c3O)cc2)c1`: the inhibition was 17.2%.

For `O=C(Nc1nc2c(Cl)cccc2s1)c1ccc([N+](=O)[O-])o1`, the inhibition was 6.3%.

As for `Cc1ccc(S(=O)(=O)CC#CCOC(=O)c2ccc([N+](=O)[O-])cc2)cc1`, the inhibition was 91.4% (active).

For the compound `CC1(c2ccccc2)CC(C)(C)N2C(=O)/C(=C3\SC(=S)NC3=O)c3cccc1c32` (stereo not drawn), the inhibition is 84.3% (active).

For `COc1ccc(CN(CCC(c2ccccc2)c2ccc(OC(C)C)cc2)C(=O)CCl)cc1OC` (stereo not drawn), the inhibition was -5.8%.

Regarding `O=C(Nc1nc(-c2cc(F)ccc2F)cs1)c1ccccn1`, the inhibition was 91.2% (active).

As for `OCCCNc1cc(-c2ccnc(Nc3cccc(Cl)c3)n2)ccn1`, the inhibition is 96.3% (active).

`O=C1Nc2cc(C(=O)N3CCN(c4ccccn4)CC3)ccc2S/C1=C\c1ccccc1`: the inhibition is 3%.

For `COC(=O)c1ccccc1OCCCOc1ccc(C)cc1OC`, the inhibition was -116%.

On to `CC(=C/c1ccccc1)/C=N/n1c(-c2ccncc2)n[nH]c1=S`, for which the inhibition is 94.4% (active).

For `Cc1ccc(C(=O)N/N=C/c2c(O)ccc3ccccc23)cn1`, the inhibition was 73.2% (active).

As for `COc1ccc(C(=O)N/N=C(\c2ccccc2)c2ccccn2)cc1`, the inhibition was 46.3%.

With `CC(C)C1Nc2c(O)cc(Cl)c([N+](=O)[O-])c2C2C=CCC21` (stereo not drawn), the inhibition is 74.1% (active).
